Results on 17 molecules are retold here after PubChem BioAssay.

Activity calls are given as the source filed them.

The test system of assay [1] is Plasmodium falciparum Sir2 (PF13_0152, Sir2A). The assay is described as follows: Plasmodium falciparum Sir2A binding compounds – biochemical, small-molecule microarray, 635 nm fluorescence, primary screen (AID 1098).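 Note: score merges spot fluorescence intensity with its signal-to-noise ratio.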 The conditions noted are these: fluorescence 635 nm, higher = more signal.
Assay [2] in a line: probe aDKK1 binding to arrayed compounds – biochemical, biotinylated probe, 635/667 nm fluorescence, primary screen (AID 1099).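 Note: score merges 667nm spot fluorescence with signal to noise across triplicate slides; reference of the scale not given here.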 The conditions noted are these: small-molecule microarray, higher = more signal.
The nature of assay [3]: probe aCHRDL2 binding to arrayed compounds – biochemical, biotinylated probe, 635/667 nm fluorescence, primary screen (AID 1100). The conditions noted are these: small-molecule microarray, higher = more signal.
Assay [4] can be described thus: change in splice reporter luminescence, either direction, cell-based, HEK293, spliceosome inhibition project, primary screen (AID 1101).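 Note: HEK293 cells carrying a splicing-competent luciferase reporter gene; test concentration not given here.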 Conditions: HEK293 splicing luciferase reporter, 24 h, higher = more signal, called active from +8 up or from −8 down. In general terms: A reporter such as luciferase makes a cellular process visible.
The target of assay [5] is Fibroblast growth factor 10 (Homo sapiens) (UniProt O15520). The assay is described as follows: compounds binding fibroblast growth factor 10 – biochemical, small-molecule microarray, 635 nm fluorescence, primary screen (AID 1102). The conditions noted are these: FGF10 binding, fluorescence 635 nm, higher = more signal.
For assay [6], the system named is glycogen synthase kinase-3 (GSK3A per assay name; protocol says GSK3B). The assay is described as follows: compounds binding glycogen synthase kinase-3 – biochemical, small-molecule microarray, 635 nm fluorescence, GSK3A, primary screen (AID 1103). Note: the record names both GSK3A and GSK3B. The conditions noted are these: fluorescence 635 nm, higher = more signal.
In assay [7] the target is Epidermal growth factor receptor (Homo sapiens) (UniProt P00533). The assay is described as follows: compounds binding epidermal growth factor receptor – biochemical, small-molecule microarray, 635 nm fluorescence, primary screen (AID 1104).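 Note: score merges 667 nm emission intensity with spot signal to noise over triplicate slides.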 The conditions noted are these: EGFR binding, higher = more signal.
For assay [8], the target named is Follistatin-related protein 3 (Homo sapiens) (UniProt O95633). The assay is described as follows: compounds binding follistatin-related protein 3 – biochemical, small-molecule microarray, 635 nm fluorescence, primary screen (AID 1105).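 Note: score merges emission near 667 nm and signal to noise per printed spot across three slides.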 The conditions noted are these: FSTL3 binding, higher = more signal.
Assay [9] has as its target Dickkopf-related protein 1 (Homo sapiens) (UniProt O94907). The assay is described as follows: small molecules binding DKK1 protein – biochemical, small-molecule microarray, 635 nm fluorescence scan, primary screen (AID 1106).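 Note: score merges emission near 667 nm with signal to noise over three replicate slides.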 The conditions noted are these: higher = more signal.
For assay [10], the system named is Inhibin beta A chain (activin A). The assay is described as follows: small molecules binding activin A – biochemical, small-molecule microarray, 635 nm fluorescence scan, primary screen (AID 1107).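 Note: mouse activin A protein probed at 4.33 µg/mL on printed slides; score merges bound-protein fluorescence near 667 nm with spot signal-to-noise.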 Conditions: INHBA, higher = more signal.

Sequence of Dickkopf-related protein 1 (Homo sapiens) (O94907 whole entry, looked up): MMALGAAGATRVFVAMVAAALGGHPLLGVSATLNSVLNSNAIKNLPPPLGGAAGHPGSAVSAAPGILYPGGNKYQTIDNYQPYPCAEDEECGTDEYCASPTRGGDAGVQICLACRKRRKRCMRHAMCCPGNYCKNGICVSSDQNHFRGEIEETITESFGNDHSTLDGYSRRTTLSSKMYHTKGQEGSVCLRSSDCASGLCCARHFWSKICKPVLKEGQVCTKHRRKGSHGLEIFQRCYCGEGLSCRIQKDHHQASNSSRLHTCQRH
Sequence of Follistatin-related protein 3 (Homo sapiens) (O95633 whole entry, looked up): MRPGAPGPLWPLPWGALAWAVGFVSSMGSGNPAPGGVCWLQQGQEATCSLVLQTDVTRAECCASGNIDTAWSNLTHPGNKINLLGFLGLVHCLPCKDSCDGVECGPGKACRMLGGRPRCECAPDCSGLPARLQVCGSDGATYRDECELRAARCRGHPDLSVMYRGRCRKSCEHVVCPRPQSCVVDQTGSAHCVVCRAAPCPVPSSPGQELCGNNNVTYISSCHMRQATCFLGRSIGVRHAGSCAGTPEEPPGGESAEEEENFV
Sequence of Fibroblast growth factor 10 (Homo sapiens) (O15520 whole entry, looked up): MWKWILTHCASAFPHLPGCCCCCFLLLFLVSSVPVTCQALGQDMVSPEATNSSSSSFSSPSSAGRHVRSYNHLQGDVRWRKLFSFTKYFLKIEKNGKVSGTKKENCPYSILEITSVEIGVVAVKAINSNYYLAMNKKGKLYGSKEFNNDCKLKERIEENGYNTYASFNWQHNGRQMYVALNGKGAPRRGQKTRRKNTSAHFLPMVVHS
Sequence of Epidermal growth factor receptor (Homo sapiens) (P00533 whole entry, looked up): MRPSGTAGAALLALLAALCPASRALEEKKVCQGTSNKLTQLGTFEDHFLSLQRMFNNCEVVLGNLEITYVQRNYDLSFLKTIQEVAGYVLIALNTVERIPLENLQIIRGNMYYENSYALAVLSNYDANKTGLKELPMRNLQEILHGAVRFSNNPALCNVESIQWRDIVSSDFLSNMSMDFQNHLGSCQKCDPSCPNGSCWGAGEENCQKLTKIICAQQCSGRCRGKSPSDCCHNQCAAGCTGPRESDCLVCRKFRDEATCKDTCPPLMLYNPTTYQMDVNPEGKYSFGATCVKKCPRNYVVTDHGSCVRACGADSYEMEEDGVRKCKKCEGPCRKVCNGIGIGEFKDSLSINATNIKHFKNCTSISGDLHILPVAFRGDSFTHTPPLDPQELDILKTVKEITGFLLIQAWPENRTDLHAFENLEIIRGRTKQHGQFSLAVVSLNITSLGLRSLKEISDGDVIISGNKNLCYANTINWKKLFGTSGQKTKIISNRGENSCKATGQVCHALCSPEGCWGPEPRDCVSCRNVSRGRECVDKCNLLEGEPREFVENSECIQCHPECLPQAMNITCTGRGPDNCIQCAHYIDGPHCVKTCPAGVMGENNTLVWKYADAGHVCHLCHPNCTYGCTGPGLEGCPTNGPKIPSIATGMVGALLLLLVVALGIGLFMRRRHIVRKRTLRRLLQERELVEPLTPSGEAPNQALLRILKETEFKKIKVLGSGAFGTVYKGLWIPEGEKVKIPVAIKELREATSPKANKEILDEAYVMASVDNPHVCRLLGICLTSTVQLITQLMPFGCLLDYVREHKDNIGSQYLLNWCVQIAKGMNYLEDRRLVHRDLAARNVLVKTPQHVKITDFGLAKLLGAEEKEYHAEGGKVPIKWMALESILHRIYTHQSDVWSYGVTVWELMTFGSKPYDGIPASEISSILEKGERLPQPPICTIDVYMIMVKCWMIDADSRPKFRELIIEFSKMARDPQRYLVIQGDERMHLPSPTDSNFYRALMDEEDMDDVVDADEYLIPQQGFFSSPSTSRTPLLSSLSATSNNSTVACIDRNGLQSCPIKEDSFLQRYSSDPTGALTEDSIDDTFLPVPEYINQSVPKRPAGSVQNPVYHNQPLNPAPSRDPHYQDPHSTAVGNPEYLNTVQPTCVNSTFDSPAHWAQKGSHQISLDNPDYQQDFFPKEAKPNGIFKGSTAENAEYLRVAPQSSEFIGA

With `O=C(NN=C1C[C@@H](O)[C@@H](O)[C@@H]2[C@@H]3C(=O)N(C4CCCCC4)C(=O)[C@@H]3CC[C@@H]12)OCc1ccccc1`, the composite z-score in assay [1] was 0.174; in [2], 0.261; in assay [3] it was 0.515; in assay [5], 0.0342; in assay [6], 0.0686; in assay [7], -0.0311. In addition, the composite z-score in assay [8] is 0.524; in assay [9], -0.0447; in [10], -0.347. Further, the z-score in assay [4] was 0.662 (inactive).
As to `CC(C)(C)N1C(=O)[C@H]2[C@H]3[C@H](O)[C@H](O)CC(=NOCc4ccccc4)[C@H]3CC[C@H]2C1=O`, the composite z-score in [1] was 0.0828; in [2], 0.989; in [3] it was 1.36; in assay [5], 0.0277; in assay [6] it was -0.399; in assay [7] it was -0.376. Also, the results for the composite z-score in [8], in assay [9] and in [10] were -0.663, -0.551 and 0.251, respectively. In addition, in assay [4], the z-score is 0.453 (inactive).
As to `C=CC[C@@H]1C=C[C@H](ON=C(C)CCC(=O)OC[C@H]2O[C@H](C#Cc3ccccc3)C=C[C@@H]2Oc2ccc(C)cc2)[C@@H](CO)O1`, the composite z-score in assay [1] is 1.19; in assay [2], -0.0927; in assay [3] it was -0.515; in assay [5], 1.16; in assay [6] it was 1.01; in assay [7] it was 0.298. The composite z-score in assay [8] was 1.04; in assay [9], 0.606; in assay [10] it was -0.117. Also, the z-score in assay [4] is -0.439 (inactive).
Consider `CC(C)=CCCC(C)=CCON=C1C[C@@H](O)[C@@H](O)[C@@H]2[C@@H]3C(=O)N(C[C@@H]4CCCO4)C(=O)[C@@H]3CC[C@H]12`, for which the composite z-score in assay [1] was 0.346; in [2], -0.257; in assay [3], -0.762; in assay [5], 1.37; in assay [6], 1.25; in [7], 1.29. Further, the results for the composite z-score in assay [8], in assay [9] and in assay [10] were 1.39, 1.46 and 1, respectively. The z-score in assay [4] is 0.91 (inactive).
On to `CCOC(=O)C1=NO[C@]2(C=C(Br)C3(OCCCO3)[C@H]3O[C@H]32)C1`, for which the composite z-score was -0.695 in [1]; -0.32 in assay [2]; -0.274 in assay [3]; 0.18 in assay [5]; -0.512 in assay [6]; -0.203 in assay [7]. The composite z-score in [8] is -0.425; in [9], -0.123; in assay [10] it was 0.549. Further, the z-score in [4] is 0.437 (inactive).
Turning to `CCCNC(=O)OC[C@H]1O[C@H](CCON=C(C)CCC(=O)OC[C@H]2O[C@H](c3ccccc3)C=C[C@@H]2Oc2ccc(OC)cc2)C=C[C@@H]1Oc1ccc(OC)cc1`, the composite z-score is 0.452 in assay [1]; -0.183 in assay [2]; -0.207 in assay [3]; -0.445 in assay [5]; -1.49 in assay [6]; -0.239 in assay [7]. In addition, the composite z-score in assay [8] was -0.31; in [9] it was 0.0289; in assay [10] it was 0.844. In [4], the z-score was 0.358 (inactive).
As for `CO[C@H]1COC(=O)CC=C[C@H](C)[C@@H](OC)COC(=O)[C@@H](C)COC(=O)CC=C[C@@H]1C`, the composite z-score in assay [1] was 0.567; in [2], -0.909; in [3] it was -1.66; in assay [5], 0.902; in assay [6] it was 0.709; in [7] it was 1.32. In addition, the composite z-score stood at 1.47 in assay [8], 1.3 in assay [9] and 1.79 in assay [10]. Also, the z-score in assay [4] was 0.337 (inactive).
Turning to `O=C1[C@H]2[C@H]3[C@H](O)[C@H](O)CC(=NOCc4ccccc4)[C@@H]3CC[C@H]2C(=O)N1c1ccc(F)cc1F`, the composite z-score in assay [1] is 0.0102; in [2] it was -0.376; in assay [3] it was -0.554; in [5] it was 0.224; in assay [6], -0.0906; in assay [7], 0.208. In addition, the composite z-score in assay [8] was 0.286; in [9], 0.347; in [10] it was -0.178. Further, the z-score in [4] was -1.29 (inactive).
As to `COC(=O)CC=C[C@@H](C)[C@H](OCc1cccc(-c2ccccc2)c1)C1CCCCC1`, the composite z-score was -0.632 in assay [1]; -0.416 in [2]; -0.223 in assay [3]; -0.127 in assay [5]; -1.21 in assay [6]; 0.371 in assay [7]. Besides, the composite z-score in [8] was determined as 0.736; in assay [9] it was 0.352; in [10] it was 1.97. Also, the z-score in [4] was -0.102 (inactive).
Turning to `CCOC(=O)[C@H](CC(C)C)NC(=O)CCC1CC(OC(=O)NCc2cccc3ccccc23)CC2(CCCC(COC(=O)NCCOC)O2)O1` (stereo not given in full), the composite z-score was 0.546 in [1]; -0.164 in [2]; -0.401 in assay [3]; 0.799 in assay [5]; 1.3 in assay [6]; 0.412 in assay [7]. For the same molecule, the composite z-score in [8] is 1.17; in assay [9], 0.358; in assay [10], -0.0748. For the same molecule, the z-score in assay [4] is -1.8 (inactive).
Take `COC(=O)[C@H](C)NC(=O)CCC1CC(OC(=O)NCc2ccc3c(c2)OCO3)CC2(CCCC(COC(=O)NCC(c3ccccc3)c3ccccc3)O2)O1` (stereo not given in full): the composite z-score was 0.848 in assay [1]; -0.33 in assay [2]; -0.845 in [3]; 1.33 in assay [5]; 0.653 in assay [6]; 0.651 in assay [7]. Further, the composite z-score is 1.2 in assay [8], 0.766 in [9] and -0.473 in assay [10]. For the same molecule, in assay [4], the z-score is -0.845 (inactive).
For `CCCNC(=O)OC[C@H]1O[C@H](CCON=C(C)CCN2CCCc3nc(C)c(C)cc32)C=C[C@@H]1Oc1ccc(OC)cc1`, the composite z-score is 0.333 in assay [1]; 0.595 in assay [2]; -0.237 in [3]; 0.653 in assay [5]; 0.73 in assay [6]; 0.509 in assay [7]. In addition, the composite z-score in assay [8] is 0.605; in assay [9] it was 0.687; in [10] it was 0.491. Moreover, in [4], the z-score was 0.304 (inactive).
Take `Cc1ccc(S(=O)(=O)N[C@H]2COC(=O)CC=C[C@@H](C)COC(=O)CC=C[C@@H]2C)cc1`: the composite z-score was 0.549 in assay [1]; -0.789 in assay [2]; -1.26 in assay [3]; 0.813 in assay [5]; 0.448 in [6]; 0.823 in assay [7]. Further, the composite z-score is 1.4 in assay [8], 2.04 in assay [9] and 1.36 in [10]. For the same molecule, the z-score in assay [4] was 0.597 (inactive).
Regarding `CC[C@@H](c1ccccc1)n1c(=O)n2n(c1=O)[C@H]1[C@H](O)[C@@H]3O[C@@H]3C(=O)[C@H]1CC2`, the composite z-score was 1.23 in assay [1]; -0.245 in [2]; -0.717 in assay [3]; 0.427 in assay [5]; 0.417 in [6]; 0.489 in assay [7]. Moreover, the figures for the composite z-score in [8], in assay [9] and in assay [10] were 0.32, 0.466 and 0.384, respectively. Moreover, in assay [4], the z-score was 0.797 (inactive).
Turning to `CC(C)(C)N1C(=O)[C@H]2[C@H]3[C@H](O)[C@H](O)CC(=O)[C@@H]3CC[C@H]2C1=O`, the composite z-score was 0.369 in assay [1]; -0.227 in assay [2]; -0.658 in assay [3]; 0.639 in assay [5]; 0.239 in assay [6]; 0.479 in [7]. For the same molecule, the composite z-score in assay [8] turned out to be 0.265; in assay [9] it was 0.711; in assay [10], 0.156. Moreover, in assay [4], the z-score was 0.343 (inactive).
Consider `COC(=O)CC=C[C@@H](C)[C@@H](C=NOCC[C@@H]1C=C[C@H](OC(C)=O)[C@@H](COC(C)=O)O1)NS(=O)(=O)c1ccc(C)cc1`, for which the composite z-score was 0.133 in [1]; -0.322 in assay [2]; -0.331 in [3]; -0.183 in [5]; 0.328 in assay [6]; 0.736 in assay [7]. Besides, the composite z-score in assay [8] stood at 0.0237; in [9] it was 0.316; in assay [10] it was 0.46. Besides, in assay [4], the z-score is -0.43 (inactive).
`CCOC(=O)[C@H](Cc1ccccc1)NC(=O)CCC1CC(OC(=O)NCc2cccc3ccccc23)CC2(CCCC(COC(=O)NCc3ccccc3)O2)O1` (stereo not given in full): the composite z-score in [1] was 0.388; in assay [2] it was -0.208; in assay [3], -0.285; in assay [5] it was 0.286; in assay [6], -0.231; in [7], 0.173. Besides, the composite z-score in [8] was determined as 0.689; in [9] it was 0.223; in assay [10], 0.103. Besides, in assay [4], the z-score is -2.41 (inactive).
